For eight compounds, outcome and AC50 results are on record in PubChem BioAssay (EPA / NIEHS).

Each structure is given as a SMILES string. Inconclusive results are not listed. Calls of active or inactive are those of the source. Rule for the calls, unless noted: active = hit-call score of the fitted dose curve at least 0.9, where 1 is the maximum; inactive = score below 0.9.

Assay [1] in a line: ATG_PBREM_CIS: Attagene CIS-FACTORIAL HepG2 Assay for human Phenobarbital-responsive Enhancer Module (PBREM) (AID 2282955). As to conditions: HepG2 PBREM cis-reporter, Attagene multiplexed transcription; actives raise or lower the signal. Put shortly: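 Cells were transfected with cis-element reporter units and treated for 24 h, after which RNA was extracted and reporter transcripts measured by RT-PCR and capillary electrophoresis.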

The target in assay [2] is Paired box protein Pax-6 (Homo sapiens) (UniProt P26367). The experiment in a line: ATG_Pax6_CIS: Attagene CIS-FACTORIAL HepG2 Assay for human Paired Box 6 (PAX6) (AID 2282956). Conditions: HepG2 CIS-FACTORIAL PAX6 reporter transcription, RNA readout; actives raise or lower the signal. Put shortly:
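After twenty-four hours of chemical exposure, transfected HepG2 cells are harvested for RNA. Cis-promoter reporter transcripts are amplified, fluorescently labelled and sized by capillary electrophoresis, with gain and loss of signal scored against DMSO.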

Assay [3] can be described thus: ATG_PXRE_CIS: Attagene CIS-FACTORIAL HepG2 Assay for human Pregnane X Receptor Element (PXRE) (AID 2282957). As to conditions: HepG2 Attagene CIS-FACTORIAL PXRE reporter, mRNA; actives raise or lower the signal. Put shortly:
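HepG2 cells transiently transfected with cis-element-driven multiplexed reporter units; after 24 h chemical exposure, reporter mRNA measured by RT-PCR, 6-FAM labelling, HpaI digestion and capillary electrophoresis. Bidirectional fitting relative to DMSO.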

Assay [4] can be described thus: ATG_PPRE_CIS: Attagene CIS-FACTORIAL HepG2 Assay for human Peroxisome Proliferator-activated Response Element (PPRE) (AID 2282958). Conditions: HepG2 PPRE cis-element reporter, Attagene transcription factor profiling; actives raise or lower the signal. The procedure, abridged: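 In this cell-based multiplex, a PPRE cis element drives a reporter sequence in transiently transfected HepG2 cells. Following 24 h treatment, labeled cDNA amplicons are sized and quantified by capillary electrophoresis, with DMSO defining baseline.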

A short description of assay [5]: ATG_RORE_CIS: Attagene CIS-FACTORIAL HepG2 Assay for human RAR-related Orphan Receptor Element (RORE) (AID 2282959). Conditions: HepG2 Attagene cis-factorial RORE reporter, mRNA; actives raise or lower the signal. Put shortly: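 Endogenous factor activity at a cis response element is read as reporter transcript levels in HepG2 cells, 24 h post-dose. Transcripts are quantified by RT-PCR with capillary electrophoresis, and data fitted in both directions against DMSO.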

Assay [6] can be described thus: ATG_Sox_CIS: Attagene CIS-FACTORIAL HepG2 Assay for human SRY-box transcription factor (SOX) (AID 2282960). As to conditions: HepG2 Attagene cis-factorial SOX reporter, mRNA; actives raise or lower the signal. The procedure, abridged: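 Measures mRNA induction of a SOX1-associated reporter in HepG2 after 24 h dosing. Fluorescently labelled RT-PCR fragments are separated by capillary electrophoresis, and gain or loss relative to DMSO control is fitted.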

Assay [7] deals with Transcription factor Sp1 (Homo sapiens) (UniProt P08047). The experiment in a line: ATG_Sp1_CIS: Attagene CIS-FACTORIAL HepG2 Assay for human Specificity Protein 1 (Sp1) (AID 2282961). Conditions: HepG2 Sp1 cis-reporter transcription, actives raise or lower the signal. Put shortly:
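Cells: HepG2, transiently transfected with cis-regulated multiplexed reporters. Exposure: 24 h. Detection: reporter transcripts amplified, fluorescently labeled, restriction-digested and sized by capillary electrophoresis. Analysis: bidirectional fit relative to DMSO.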

The nature of assay [8]: ATG_SREBP_CIS: Attagene CIS-FACTORIAL HepG2 Assay for human Sterol Regulatory Element Binding (SREBP) (AID 2282962). As to conditions: HepG2 Attagene cis-factorial SREBP reporter, mRNA; actives raise or lower the signal. The procedure, abridged:
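Twenty-four hours after chemical dosing of transfected HepG2 cultures, reporter RNA was converted to cDNA, amplified, end-labelled with 6-FAM and resolved by capillary electrophoresis. Responses were fitted relative to DMSO.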

Assay [9] deals with Signal transducer and activator of transcription 3 (Homo sapiens) (UniProt P40763). The experiment in a line: ATG_STAT3_CIS: Attagene CIS-FACTORIAL HepG2 Assay for human Signal Transducer and Activator of Transcription 3 (STAT3) (AID 2282963). As to conditions: HepG2, Attagene cis-factorial STAT3 reporter transcription; actives raise or lower the signal. Put shortly: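 Endogenous STAT3-responsive cis-element activity was read in transiently transfected HepG2 cells after 24 h treatment. Reporter transcripts were quantified via RT-PCR and capillary electrophoresis, with DMSO as negative control and bidirectional curve fitting.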

A short description of assay [10]: ATG_TA_CIS: Attagene CIS-FACTORIAL HepG2 Assay for human TA Basal Promoter (AID 2282964). As to conditions: HepG2 Attagene CIS-factorial TA basal promoter reporter; actives raise or lower the signal. The procedure, abridged: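 Read-out: fluorescent reporter-transcript fragments resolved by capillary electrophoresis after RT-PCR and HpaI digestion. Source: HepG2 cells carrying transiently transfected multi-reporter cis constructs, treated 24 h. Endpoint fitted bidirectionally relative to DMSO.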

Assay [11] in a line: ATG_TCF_b_cat_CIS: Attagene CIS-FACTORIAL HepG2 Assay for human T-Cell-Factor with beta-catenin (TCF/b-cat) (AID 2282965). As to conditions: HepG2 TCF/beta-catenin cis-reporter transcription, actives raise or lower the signal. Put shortly: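 Endogenous transcription factor activity is captured through cis-promoter reporter constructs transiently introduced into human HepG2 liver cells. Induced reporter mRNA is measured after 24 h and fitted bidirectionally relative to DMSO.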

Assay [12] in a line: ATG_TAL_CIS: Attagene CIS-FACTORIAL HepG2 Assay for human TAL Basal Promoter (AID 2282966).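 Note: background control endpoint measuring basal TAL promoter reporter mRNA not a specific factor.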 Conditions: HepG2 Attagene cis-factorial TAL promoter reporter; actives raise or lower the signal. Put shortly: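 HepG2 cells transiently transfected with multiplexed cis-promoter reporter units, dosed 24 h. Reporter mRNA quantified by RT-PCR, 6-FAM labelling, HpaI digestion and capillary electrophoresis; TAL basal promoter serves as background control, fitted bidirectionally versus DMSO.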

The nature of assay [13]: ATG_TGFb_CIS: Attagene CIS-FACTORIAL HepG2 Assay for human Transforming Growth Factor (TGF) (AID 2282967). As to conditions: HepG2 Attagene CIS TGFb reporter, mRNA transcription; actives raise or lower the signal. The procedure, abridged: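 Transient MRTU transfection of HepG2 (FuGene 6). Dose 24 h. TriZol RNA, oligo(dT) RT, PCR, 6-FAM primer extension, HpaI cut, CE. Bidirectional fit, DMSO = baseline.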

Assay [14] in a line: ATG_VDRE_CIS: Attagene CIS-FACTORIAL HepG2 Assay for human Vitamin D Receptor Element (VDRE) (AID 2282968). Conditions: HepG2 VDRE cis-reporter transcription, actives raise or lower the signal. The procedure, abridged:
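Reporter mRNA induction, quantified by capillary electrophoresis of fluorescently labelled RT-PCR products, was read 24 h after dosing HepG2 cells carrying transiently transfected cis-regulated reporter units; gain or loss relative to DMSO.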

The target in assay [15] is Nuclear receptor subfamily 1 group I member 3 (Homo sapiens) (UniProt Q14994). The experiment in a line: ATG_CAR_TRANS: Attagene TRANS-FACTORIAL HepG2 Assay for human Constitutive Androstane Receptor (CAR) (AID 2282969; active = hit-call score of the fitted dose curve at least 0.9, where 1 is the maximum;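 note: activators raise reporter mRNA above DMSO so AC50 marks induction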). As to conditions: HepG2 Attagene TRANS-FACTORIAL CAR reporter. The procedure, abridged:
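Readout is reporter mRNA induction, quantified by fluorescent primer extension and capillary electrophoresis after RT-PCR. Cells were HepG2 transiently carrying chimeric NR-Gal4 constructs with GAL4-UAS reporters, treated for 24 h; activity scored upward from DMSO.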

Assay [16] concerns the target Estrogen receptor (Homo sapiens) (UniProt P03372). The experiment in a line: ATG_ERa_TRANS: Attagene TRANS-FACTORIAL HepG2 Assay for human Estrogen Receptor alpha (ERa) (AID 2282970; active = hit-call score of the fitted dose curve at least 0.9, where 1 is the maximum). As to conditions: HepG2 Attagene TRANS ERa GAL4 reporter, mRNA. The procedure, abridged: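 HepG2 cells transiently transfected with multiplexed GAL4-UAS reporter units read out chimeric NR-Gal4 activity. After 24 h compound exposure, reporter mRNA was quantified by RT-PCR, 6-FAM labeling, HpaI digestion and capillary electrophoresis, relative to DMSO.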

Assay [17] addresses X-box-binding protein 1 (Homo sapiens) (UniProt P17861). In words: ATG_Xbp1_CIS: Attagene CIS-FACTORIAL HepG2 Assay for human X-box Binding Protein 1 (XBP1) (AID 2282972). Conditions: HepG2 XBP1 cis-element reporter, Attagene multiplex; actives raise or lower the signal. Put shortly:
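After a 24-hour chemical exposure of HepG2 cells carrying cis-regulated reporters, reporter mRNA levels are assessed. Quantification uses RT-PCR, 6-FAM labelling and capillary electrophoresis. Gain- or loss-of-signal is fitted against DMSO.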

A short description of assay [18]: ATG_M_19_TRANS: Attagene TRANS-FACTORIAL HepG2 Assay for M19 Transcription Factor (Internal Marker) (AID 2282974; active = hit-call score of the fitted dose curve at least 0.9, where 1 is the maximum). As to conditions: HepG2 Attagene TRANS-FACTORIAL M19 internal marker reporter. The procedure, abridged: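 Reporter mRNA induction was measured in transfected HepG2 cells 24 h after dosing. Endpoint fitted upward relative to DMSO and serves as a background control within the multiplexed TRANS panel.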

Assay [19] in a line: ATG_GAL4_TRANS: Attagene TRANS-FACTORIAL HepG2 Assay for GAL4 (Internal Marker) (AID 2282976; active = hit-call score of the fitted dose curve at least 0.9, where 1 is the maximum). As to conditions: HepG2 Attagene TRANS GAL4 internal marker reporter. The procedure, abridged:
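Background-control readout: GAL4-UAS reporter transcript in transiently transfected HepG2 cells after 24 h compound exposure. Measured by RT-PCR, 6-FAM primer extension, HpaI digest and capillary electrophoresis; gain-of-signal fit versus DMSO.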

Signal transducer and activator of transcription 3 (Homo sapiens), sequence (P40763 whole entry, looked up): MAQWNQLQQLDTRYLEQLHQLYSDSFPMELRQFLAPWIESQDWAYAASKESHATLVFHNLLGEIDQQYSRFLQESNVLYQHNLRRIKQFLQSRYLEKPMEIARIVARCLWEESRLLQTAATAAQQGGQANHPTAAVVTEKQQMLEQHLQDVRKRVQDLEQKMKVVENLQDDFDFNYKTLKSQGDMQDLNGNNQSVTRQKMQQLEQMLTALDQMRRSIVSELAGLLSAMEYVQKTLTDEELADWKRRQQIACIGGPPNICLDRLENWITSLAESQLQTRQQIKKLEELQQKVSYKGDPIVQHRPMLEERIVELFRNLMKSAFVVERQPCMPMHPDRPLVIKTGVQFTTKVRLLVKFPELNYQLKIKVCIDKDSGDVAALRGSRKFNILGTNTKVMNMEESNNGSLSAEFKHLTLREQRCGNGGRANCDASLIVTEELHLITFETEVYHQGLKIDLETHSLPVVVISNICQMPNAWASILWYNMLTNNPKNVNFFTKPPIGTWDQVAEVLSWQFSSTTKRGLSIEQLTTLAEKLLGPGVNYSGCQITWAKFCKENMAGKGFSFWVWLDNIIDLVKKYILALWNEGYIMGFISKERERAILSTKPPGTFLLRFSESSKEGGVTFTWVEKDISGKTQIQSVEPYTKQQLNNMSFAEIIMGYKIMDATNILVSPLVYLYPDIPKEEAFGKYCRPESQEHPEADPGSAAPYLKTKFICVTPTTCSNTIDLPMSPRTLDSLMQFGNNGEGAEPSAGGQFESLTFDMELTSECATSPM
Transcription factor Sp1 (Homo sapiens), sequence (P08047 whole entry, looked up): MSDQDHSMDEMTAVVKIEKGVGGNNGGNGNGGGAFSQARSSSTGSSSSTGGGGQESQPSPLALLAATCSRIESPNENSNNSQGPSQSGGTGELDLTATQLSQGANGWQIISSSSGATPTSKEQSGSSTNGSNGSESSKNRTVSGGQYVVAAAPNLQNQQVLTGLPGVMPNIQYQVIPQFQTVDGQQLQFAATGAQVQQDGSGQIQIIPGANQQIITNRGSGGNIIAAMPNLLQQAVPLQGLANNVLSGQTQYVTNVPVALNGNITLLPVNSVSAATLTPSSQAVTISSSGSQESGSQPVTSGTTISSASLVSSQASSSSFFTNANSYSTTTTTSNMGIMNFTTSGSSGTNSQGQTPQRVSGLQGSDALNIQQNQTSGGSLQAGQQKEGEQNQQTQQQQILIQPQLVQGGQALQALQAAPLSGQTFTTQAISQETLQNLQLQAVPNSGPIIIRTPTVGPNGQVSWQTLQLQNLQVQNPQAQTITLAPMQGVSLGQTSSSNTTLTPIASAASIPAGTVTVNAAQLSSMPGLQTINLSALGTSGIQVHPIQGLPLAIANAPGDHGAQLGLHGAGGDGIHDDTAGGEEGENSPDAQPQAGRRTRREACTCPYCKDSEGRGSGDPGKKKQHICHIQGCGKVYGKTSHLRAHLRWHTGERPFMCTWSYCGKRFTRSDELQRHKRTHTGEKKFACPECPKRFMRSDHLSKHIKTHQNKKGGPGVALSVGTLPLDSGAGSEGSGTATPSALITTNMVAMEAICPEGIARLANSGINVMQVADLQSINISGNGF
Paired box protein Pax-6 (Homo sapiens), sequence (P26367 whole entry, looked up): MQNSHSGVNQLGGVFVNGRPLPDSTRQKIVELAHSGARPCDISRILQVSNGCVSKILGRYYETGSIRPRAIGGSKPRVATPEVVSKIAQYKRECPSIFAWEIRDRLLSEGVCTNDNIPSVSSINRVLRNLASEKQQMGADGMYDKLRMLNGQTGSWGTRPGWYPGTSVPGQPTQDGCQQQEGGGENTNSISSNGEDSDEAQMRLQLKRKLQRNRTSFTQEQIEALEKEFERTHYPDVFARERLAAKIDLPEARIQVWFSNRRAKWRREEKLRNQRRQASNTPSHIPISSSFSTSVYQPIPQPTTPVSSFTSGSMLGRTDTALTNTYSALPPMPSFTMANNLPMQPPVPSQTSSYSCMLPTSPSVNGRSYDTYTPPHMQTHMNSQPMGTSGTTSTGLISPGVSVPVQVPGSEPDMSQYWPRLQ
Nuclear receptor subfamily 1 group I member 3 (Homo sapiens), sequence (Q14994 whole entry, looked up, the tested form may be a part): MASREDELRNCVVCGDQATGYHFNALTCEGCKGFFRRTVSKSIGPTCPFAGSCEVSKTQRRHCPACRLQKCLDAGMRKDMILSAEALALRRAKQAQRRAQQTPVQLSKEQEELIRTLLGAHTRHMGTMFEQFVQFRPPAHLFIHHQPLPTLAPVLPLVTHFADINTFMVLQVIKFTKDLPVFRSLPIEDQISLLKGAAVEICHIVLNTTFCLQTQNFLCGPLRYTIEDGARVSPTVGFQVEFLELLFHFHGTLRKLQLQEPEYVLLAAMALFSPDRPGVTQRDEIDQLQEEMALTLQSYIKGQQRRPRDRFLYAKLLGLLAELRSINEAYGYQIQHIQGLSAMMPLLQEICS
X-box-binding protein 1 (Homo sapiens), sequence (P17861 whole entry, looked up): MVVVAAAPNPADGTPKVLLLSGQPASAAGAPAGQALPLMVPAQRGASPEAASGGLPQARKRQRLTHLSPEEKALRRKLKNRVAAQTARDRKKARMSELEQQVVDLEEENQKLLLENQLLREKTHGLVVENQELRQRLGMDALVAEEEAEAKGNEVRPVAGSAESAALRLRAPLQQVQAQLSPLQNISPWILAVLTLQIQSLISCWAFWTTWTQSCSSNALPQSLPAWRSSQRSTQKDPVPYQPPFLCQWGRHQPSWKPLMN
Estrogen receptor (Homo sapiens), sequence (P03372 whole entry, looked up, the tested form may be a part): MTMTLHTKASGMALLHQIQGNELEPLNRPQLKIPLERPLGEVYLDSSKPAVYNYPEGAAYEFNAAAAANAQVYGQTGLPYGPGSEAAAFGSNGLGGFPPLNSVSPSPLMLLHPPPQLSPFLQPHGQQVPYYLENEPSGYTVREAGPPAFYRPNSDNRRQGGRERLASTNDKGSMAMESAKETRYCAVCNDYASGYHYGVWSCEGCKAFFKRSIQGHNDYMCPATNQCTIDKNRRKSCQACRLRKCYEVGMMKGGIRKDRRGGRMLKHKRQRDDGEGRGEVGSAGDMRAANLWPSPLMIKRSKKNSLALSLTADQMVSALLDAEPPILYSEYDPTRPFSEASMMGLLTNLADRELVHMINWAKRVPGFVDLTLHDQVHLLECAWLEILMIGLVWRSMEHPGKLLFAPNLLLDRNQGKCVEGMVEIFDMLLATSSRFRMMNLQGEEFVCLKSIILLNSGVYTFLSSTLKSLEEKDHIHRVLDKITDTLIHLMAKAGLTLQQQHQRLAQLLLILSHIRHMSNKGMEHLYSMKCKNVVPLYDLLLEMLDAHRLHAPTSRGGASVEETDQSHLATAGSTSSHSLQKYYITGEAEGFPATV

Consider `CCOC(=O)COC(=O)c1ccccc1C(=O)OCC`, for which the result in [1], in [2], in [4], in assay [5], in assay [6] and in assay [7] was inactive. Besides, the call in assay [8], in [9], in [10], in [11], in assay [12] and in [13] was inactive. Besides, the compound was called inactive in [14], in assay [15], in assay [16] and in [17]. In addition, in assay [3], the AC50 (commonly the concentration at which the activity in the assay is half-maximal) is 50.1 µM (active).

Turning to `CCC(C)(C)c1cc(O)c(C(C)(C)CC)cc1O`, the outcome in assay [1], in [3], in assay [4], in assay [5], in [9] and in assay [10] was inactive. Further, the compound was classed as inactive in assay [12]. Besides, the AC50 was 68.9 µM (active) in assay [2]; 100 µM (active) in [6]; 4.19 µM (active) in [7]; 4.61 µM (active) in [8]; 27.4 µM (active) in assay [11]; 146 µM (active) in assay [13]. Further, the results for the AC50 in assay [14] and in assay [17] were 19.8 µM (active) and 5.91 µM (active), respectively.

With `CCCCN(CCCC)CCCCCCN(CCCC)CCCC`, the outcome in assay [1], in assay [2], in assay [3], in assay [4], in [5] and in [6] was inactive. The compound was called inactive in assay [7], in assay [8], in assay [9], in [10], in assay [11] and in [12]. The compound was classed as inactive in [13], in assay [14], in assay [15], in assay [17] and in assay [18].

For `NCCN1CCNCC1`, the result in [1], in [2], in assay [3], in assay [4], in assay [5] and in assay [6] was inactive. Also, the compound was called inactive in assay [7], in assay [8], in assay [9], in assay [10], in assay [11] and in assay [13]. The outcome in assay [14], in assay [15], in assay [16], in assay [17] and in assay [18] was inactive.

For `CC(=O)OC(C)(C)C1CC=C(C)CC1` (configuration not stated), the result in assay [1], in [2], in assay [4], in assay [5], in assay [6] and in assay [7] was inactive. For the same compound, the compound was classed as inactive in assay [8], in [9], in assay [10], in [11], in [12] and in [14]. For the same compound, the outcome in assay [15], in [17], in [18] and in assay [19] was inactive. Moreover, the AC50 in [3] is 36.9 µM (active); in assay [16], 61.7 µM (active).

Turning to `CCCCOCC(C)OCC(C)O` (configuration not stated), the result in assay [1], in assay [2], in assay [3], in assay [4], in assay [5] and in assay [6] was inactive. In addition, the compound was called inactive in assay [7], in [8], in assay [9], in assay [10], in assay [11] and in assay [12]. The result in assay [13], in [14], in assay [16], in assay [17] and in assay [18] was inactive.

On to `CC(=O)c1ccc(C)cc1`, for which the outcome in [1], in [2], in [3], in assay [4], in assay [5] and in [6] was inactive. For the same compound, the outcome in assay [7], in [8], in assay [9], in [10], in assay [11] and in [12] was inactive. Moreover, the call in assay [13], in [14], in assay [15], in assay [16], in assay [17] and in assay [18] was inactive. Further, in assay [19], the result was inactive.

On to `c1ccc(OCCOc2ccccc2)cc1`, for which the result in assay [1], in assay [2], in assay [3], in [5], in assay [6] and in assay [7] was inactive. In addition, the result in assay [8], in [9], in [10], in assay [11], in assay [12] and in assay [13] was inactive. For the same compound, the call in [14], in [16], in assay [17] and in [18] was inactive. Further, the AC50 in assay [4] is 0.0167 µM (active).
